Assay [1] is described as follows: NCI Yeast Anticancer Drug Screen. Data for the rad50 strain (AID 155).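 Note: 0% = growth of vehicle-only cultures of the same strain.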 The settings on record: S. cerevisiae rad50 strain growth inhibition; at 50.0 µM; stronger effect = higher value. An outline of the steps:
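Growth of the mutant yeast was measured after compound exposure and referenced to vehicle-treated cultures.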

The nature of assay [2]: NCI Yeast Anticancer Drug Screen. Data for the mec2-1 strain (AID 157). The settings on record: S. cerevisiae mec2-1 strain, at 50.0 µM, stronger effect = higher value. The procedure, abridged:
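Vehicle-treated cultures served as reference for growth inhibition of compound-exposed mec2-1 yeast.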

Assay [3] is described as follows: NCI Yeast Anticancer Drug Screen. Data for the sgs1 mgt1 strain (AID 161).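 Note: 0% = growth of cultures given vehicle only.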 The settings on record: S. cerevisiae sgs1 mgt1 strain, at 50.0 µM, stronger effect = higher value. The procedure, abridged:
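Genetically altered yeast, compound exposure, growth inhibition relative to vehicle.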

Assay [4] can be described thus: NCI Yeast Anticancer Drug Screen. Data for the cln2 rad14 strain (AID 165).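 Note: 0% = growth equal to vehicle treated cultures.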 The following applies: S. cerevisiae cln2 rad14 strain, at 50.0 µM, stronger effect = higher value. The procedure, abridged: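 Each compound was tested on cln2 rad14 yeast. Inhibition of growth was calculated against vehicle-exposed controls.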
Assay [5] is described as follows: NCI Yeast Anticancer Drug Screen. Data for the bub3 strain (AID 167). The following applies: S. cerevisiae bub3 mutant strain, at 50.0 µM, stronger effect = higher value. An outline of the steps: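 Whole-cell yeast assay. The mutant strain was incubated with compounds, and growth inhibition was determined by comparison with vehicle-treated cells.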
Assay [6] is described as follows: NCI Yeast Anticancer Drug Screen. Data for the mlh1 rad18 strain (AID 175). The following applies: S. cerevisiae mlh1 rad18 strain growth inhibition; at 50.0 µM; stronger effect = higher value. An outline of the steps:
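Vehicle-treated cultures served as the reference for growth inhibition in a yeast strain carrying DNA damage repair alterations exposed to each compound.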

Compounds without any hit were thinned out: in the full panel of roughly 79,000, 15% have a hit. Unmarked numbers belong to inactive results. The source made the active and inactive calls. Cut-off read from the data, not from the text of the source: active = growth inhibition above about 70%; inactive = the rest.

In the case of `O=C(O)C(O)C(O)C(O)C(O)C(=O)O.[Cu+2]` (stereo not given), the growth inhibition in assay [1] was 1.2%; in assay [2], -6.15%; in assay [3], 2.25%; in assay [4], 0%; in assay [5], -4.4%; in assay [6], 15.2%.

On to `O=NC1C(Cl)C2CC1C1C(Cl)C(Cl)CC21` (stereo not given), for which the growth inhibition in assay [1] was 35%; in assay [2], 14.7%; in assay [3] it was 52.9%; in assay [4] it was 40.4%; in assay [5], 27.4%; in assay [6], 33.1%.

For `NCCN.O=C([O-])CN1CCOCC1.[OH-].[Pt+4]`, the growth inhibition in assay [1] is 8.9%; in assay [2], -5.25%; in assay [3], -29.9%; in assay [4], -17.9%; in assay [5], -13.7%; in assay [6], -19.9%.

As to `c1ccc(-c2csc3[n+]2CCN3)cc1`, the growth inhibition was 18.6% in assay [1]; 13.9% in assay [2]; 12.8% in assay [3]; 5.3% in assay [4]; 2.8% in assay [5]; 14.2% in assay [6].

With `O=c1ccn(-c2ccccn2)c(=O)n1-c1ccccn1`, the growth inhibition was 18.9% in assay [1]; -15.9% in assay [2]; 2.95% in assay [3]; 24.3% in assay [4]; -6.35% in assay [5]; -31.8% in assay [6].

On to `CCCCCCCCCc1ccc(OC(=O)CCC)cc1`, for which the growth inhibition in assay [1] is 2.4%; in assay [2] it was -22.6%; in assay [3] it was -15.1%; in assay [4], -50%; in assay [5] it was -2.95%; in assay [6], 20.7%.

On to `CCOC(=O)C(C)N1CCCCCCC1` (stereo not given), for which the growth inhibition in assay [1] was -19.9%; in assay [2] it was -13.5%; in assay [3], -2.3%; in assay [4] it was -26.2%; in assay [5], -6.15%; in assay [6], -0.8%.

For the compound `CNC(=O)c1ccccc1C(=O)c1ccccc1OC`, the growth inhibition in assay [1] is 7.5%; in assay [2], -11.7%; in assay [3], -3.05%; in assay [4] it was -25.1%; in assay [5] it was 17.4%; in assay [6], 2.15%.

Take `CCCOP(=O)(CCCP(=O)(OCCC)OCCC)OCCC`: the growth inhibition in assay [1] is -8.4%; in assay [2], -9.6%; in assay [3], 0.5%; in assay [4] it was -25.6%; in assay [5], 6.2%; in assay [6], -12.5%.

`COc1ccc(CN2C(=O)C(=O)N(C)C2=O)c2ccccc12`: the growth inhibition in assay [1] was 36.9%; in assay [2], 4.65%; in assay [3], 13.8%; in assay [4], 18.1%; in assay [5] it was 18.5%; in assay [6], 23.6%.

`NC(=O)OCc1c(-c2ccccc2)nn(-c2ccccc2)c1COC(N)=O`: the growth inhibition in assay [1] is -26.2%; in assay [2], -31%; in assay [3], -18.5%; in assay [4], -19.6%; in assay [5] it was 1.05%; in assay [6], -16.2%.

`CC(Nc1cccc(Cl)c1)S(=O)(=O)O` (stereo not given): the growth inhibition in assay [1] is 8.05%; in assay [2], 5.7%; in assay [3], -8%; in assay [4] it was 26.4%; in assay [5], 2%; in assay [6] it was -0.25%.

As for `O=C(Nc1cccc2ccccc12)c1ccc(Cl)c(Cl)c1`, the growth inhibition in assay [1] is 38.6%; in assay [2] it was 53.4%; in assay [3], 52.8%; in assay [4] it was 43.8%; in assay [5], 63.5%; in assay [6] it was 72.3% (active).

Turning to `O=C(NC(Cc1ccccc1)C(=O)NC(Cc1c[nH]c2ccccc12)C(=O)O)OCc1ccccc1` (stereo not given), the growth inhibition is 1.9% in assay [1]; 7.45% in assay [2]; -3.95% in assay [3]; -7.3% in assay [4]; -3.55% in assay [5]; 12.2% in assay [6].

`C#[N+]CCOP(=O)(OCC1OC(n2cc(C)c(=O)[nH]c2=O)CC1N=[N+]=[N-])O[C@H]1CC[C@@]2(C)C(=CC[C@H]3[C@@H]4CC[C@H](C(C)/C=C/C(CC)C(C)C)[C@@]4(C)CC[C@@H]32)C1` (stereo not given in full): the growth inhibition in assay [1] is -32.3%; in assay [2], -14.4%; in assay [3], -23.1%; in assay [4], -7.4%; in assay [5], 7.5%; in assay [6] it was -19.1%.

For `COC(C(=O)[O][Ge]([CH3])([CH3])[CH3])c1ccccc1` (stereo not given), the growth inhibition in assay [1] was 13.8%; in assay [2], -17.8%; in assay [3] it was -6.85%; in assay [4] it was 31.4%; in assay [5] it was -2.15%; in assay [6], -9.25%.

For the compound `COC(=O)c1cccc2ccc3cccc(C=O)c3c12`, the growth inhibition in assay [1] was -29.4%; in assay [2] it was 6.6%; in assay [3] it was -5.9%; in assay [4] it was -30.8%; in assay [5], 12.2%; in assay [6], -14.5%.

Regarding `CC(=O)N1CCc2ccccc2C1C1NCCc2ccccc21` (stereo not given), the growth inhibition is 14.4% in assay [1]; 8.95% in assay [2]; 13.1% in assay [3]; -0.15% in assay [4]; 1.05% in assay [5]; 5.9% in assay [6].

In the case of `Cc1nc(N)c2c(n1)C(Cc1ccccc1)N(C(=O)c1ccccc1)C2` (stereo not given), the growth inhibition is -5.6% in assay [1]; -4.3% in assay [2]; -24.1% in assay [3]; -24.4% in assay [4]; 6.55% in assay [5]; -17.4% in assay [6].

As for `CCc1cc(COC(C)=O)on1`, the growth inhibition was 5.35% in assay [1]; -18.5% in assay [2]; -8.4% in assay [3]; -35.9% in assay [4]; -1.9% in assay [5]; -2.6% in assay [6].
